# Source: PubChem BioAssay (NCI)
# Values joined by “and” are separate entries in the source; they are usually repeats but may differ in a detail not shown here. Equal entries are not always repeated. Compounds without any hit were thinned out: in the full panel of roughly 79,000, 15% have a hit. A structure can be active in one record and inactive in another. Active and inactive are the calls of the source. No stated cut-off is given here; in the data, active means growth inhibition above about 70%; inactive means the rest.
# What was measured:
# [1] = NCI Yeast Anticancer Drug Screen. Data for the rad52 strain (AID 147);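 further: 0% = growth of vehicle-treated control cultures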; conditions: S. cerevisiae rad52 mutant growth inhibition, stronger effect = higher value
# Outline: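 Screen used a yeast mutant impaired in DNA repair. After compound exposure, growth was measured. Values reflect inhibition compared with vehicle-treated cells.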
# [2] = NCI Yeast Anticancer Drug Screen. Data for the wt1 strain (AID 149);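 further: 0% = growth of vehicle-treated wt1 cultures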; conditions: S. cerevisiae wt1 strain (SPY 50644) growth inhibition, stronger effect = higher value
# Outline: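 wt1 yeast, compound-treated; % growth inhibition vs vehicle control.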
# [3] = NCI Yeast Anticancer Drug Screen. Data for the rad50EPP+ strain (AID 151);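 further: 0% = growth of vehicle-treated control cultures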; conditions: S. cerevisiae rad50 mutant strain, stronger effect = higher value
# Outline: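 Exposing the rad50EPP+ strain to each compound, growth was compared with vehicle-only cultures to give inhibition.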
# [4] = NCI Yeast Anticancer Drug Screen. Data for the rad50 strain (AID 155);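 further: 0% = growth of vehicle-only cultures of the same strain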; conditions: S. cerevisiae rad50 strain growth inhibition, stronger effect = higher value
# Outline: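 Genetically altered yeast (DNA repair pathway); compound treatment; growth inhibition vs vehicle ctrl.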
# [5] = NCI Yeast Anticancer Drug Screen. Data for the mec2-1 strain (AID 157); conditions: S. cerevisiae mec2-1 strain, stronger effect = higher value
# Outline: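 Readout is yeast growth inhibition, normalised to vehicle-treated controls, in the mec2-1 strain exposed to compound.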
# [6] = NCI Yeast Anticancer Drug Screen. Data for the sgs1 mgt1 strain (AID 161);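 further: 0% = growth of cultures given vehicle only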; conditions: S. cerevisiae sgs1 mgt1 strain, stronger effect = higher value
# Outline: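 Percent growth inhibition was derived by comparing compound-exposed mutant yeast with vehicle-exposed cultures. The strain carries alterations in DNA damage repair.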
# [7] = NCI Yeast Anticancer Drug Screen. Data for the CLN2oe strain (AID 163);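 further: 0% = growth of vehicle-only control cultures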; conditions: S. cerevisiae CLN2oe strain, stronger effect = higher value
# Outline: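 Values reflect how much compound exposure reduced yeast growth, referenced to vehicle-exposed cells. Assay organism is a strain with a defined genetic change affecting cell-cycle control.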
# [8] = NCI Yeast Anticancer Drug Screen. Data for the cln2 rad14 strain (AID 165);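 further: 0% = growth equal to vehicle treated cultures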; conditions: S. cerevisiae cln2 rad14 strain, stronger effect = higher value
# Outline: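 Relative to vehicle controls, growth inhibition of compound-treated cln2 rad14 yeast was recorded.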
# [9] = NCI Yeast Anticancer Drug Screen. Data for the bub3 strain (AID 167); conditions: S. cerevisiae bub3 mutant strain, stronger effect = higher value
# Outline: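 Yeast carrying a defined mutation is treated with each compound, and growth is compared with that of vehicle-exposed cells to give inhibition.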
# [10] = NCI Yeast Anticancer Drug Screen. Data for the wt2 strain (AID 169);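 further: 0% = growth of vehicle-treated yeast cultures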; conditions: S. cerevisiae wt2 strain growth inhibition, stronger effect = higher value
# Outline: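 Values express reduction in yeast growth under compound treatment, referenced to vehicle-treated cells.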
# [11] = NCI Yeast Anticancer Drug Screen. Data for the mlh1 strain (AID 171);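 further: 0% = growth of vehicle-treated control cultures of the same strain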; conditions: S. cerevisiae mlh1 strain growth inhibition, stronger effect = higher value
# Outline: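 Steps: expose the defined-mutant yeast strain to compound; expose a parallel culture to vehicle; measure growth; express compound effect as inhibition relative to the vehicle culture.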
# [12] = NCI Yeast Anticancer Drug Screen. Data for the sgs1 strain (AID 173);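 further: 0% = growth of vehicle-only control cultures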; conditions: S. cerevisiae sgs1 mutant, stronger effect = higher value
# Outline: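 Treat defined-mutant yeast with compound; measure growth; calculate inhibition relative to vehicle-treated cells.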
# [13] = NCI Yeast Anticancer Drug Screen. Data for the mlh1 rad18 strain (AID 175); conditions: S. cerevisiae mlh1 rad18 strain growth inhibition, stronger effect = higher value
# Outline: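 Test agents were incubated with a yeast strain of defined genotype (DNA damage repair defect). Inhibition of growth was derived by comparison with vehicle-exposed cultures.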
# [14] = NCI Yeast Anticancer Drug Screen. Data for the rad18 strain (AID 177); conditions: S. cerevisiae rad18 mutant growth inhibition, stronger effect = higher value
# Outline: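 A genetically defined yeast mutant impaired in DNA damage repair was treated with test compounds, then its growth was measured against cultures receiving vehicle alone.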
# [15] = NCI Yeast Anticancer Drug Screen. Data for the rad14 strain (AID 159);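 further: 0% = growth of vehicle-treated control cultures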; conditions: S. cerevisiae rad14 strain growth inhibition, stronger effect = higher value
# Outline: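 Test compounds were applied to a repair-deficient yeast strain. Its growth was then compared with that of cultures given vehicle alone, and inhibition was expressed relative to those controls.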
# [16] = at 5.0 µM (retest, dose inferred, filed as 0.5)
# [17] = at 50.0 µM (retest, dose inferred, filed as 5.0)
compound,measurement,setting,value
CN(C)c1ccc(/C=C/c2ccnc3ccccc23)cc1N,growth inhibition,[1]; at 1.2 µM,-6% (inactive)
same,growth inhibition,[1]; at 3.7 µM,-8% (inactive)
same,growth inhibition,[1]; at 11.0 µM,-10% (inactive)
same,growth inhibition,[1]; at 33.0 µM,-5% (inactive)
same,growth inhibition,[1]; at 100.0 µM,5% (inactive)
same,growth inhibition,[2]; at 1.2 µM,-2% (inactive)
same,growth inhibition,[2]; at 3.7 µM,-4% (inactive)
same,growth inhibition,[2]; at 11.0 µM,-9% (inactive)
same,growth inhibition,[2]; at 33.0 µM,-15% (inactive)
same,growth inhibition,[2]; at 100.0 µM,-7% (inactive)
same,growth inhibition,[3]; at 1.2 µM,-7% (inactive)
same,growth inhibition,[3]; at 3.7 µM,-4% (inactive)
same,growth inhibition,[3]; at 11.0 µM,5% (inactive)
same,growth inhibition,[3]; at 33.0 µM,29% (inactive)
same,growth inhibition,[3]; at 100.0 µM,56% (inactive)
same,growth inhibition,[4]; at 1.2 µM,-5% (inactive)
same,growth inhibition,[4]; at 3.7 µM,-10% (inactive)
same,growth inhibition,[4]; [16],-25% (inactive) and -10% (inactive)
same,growth inhibition,[4]; at 11.0 µM,-13% (inactive)
same,growth inhibition,[4]; at 33.0 µM,5% (inactive)
same,growth inhibition,[4]; [17],-13% (inactive) and 77% (active)
same,growth inhibition,[4]; at 50.0 µM,2.85% (inactive) and -9.8% (inactive)
same,growth inhibition,[4]; at 100.0 µM,17% (inactive)
same,growth inhibition,[5]; at 1.2 µM,-6% (inactive)
same,growth inhibition,[5]; at 3.7 µM,-6% (inactive)
same,growth inhibition,[5]; [16],-1% (inactive) and 4% (inactive)
same,growth inhibition,[5]; at 11.0 µM,-7% (inactive)
same,growth inhibition,[5]; at 33.0 µM,-4% (inactive)
same,growth inhibition,[5]; [17],-6% (inactive) and 94% (active)
same,growth inhibition,[5]; at 50.0 µM,32.1% (inactive) and -2.55% (inactive)
same,growth inhibition,[5]; at 100.0 µM,14% (inactive)
same,growth inhibition,[6]; [16],-8% (inactive) and -6% (inactive)
same,growth inhibition,[6]; [17],43% (inactive) and 95% (active)
same,growth inhibition,[6]; at 50.0 µM,64.8% (inactive) and 1.25% (inactive)
same,growth inhibition,[7]; at 1.2 µM,-1% (inactive)
same,growth inhibition,[7]; at 3.7 µM,-5% (inactive)
same,growth inhibition,[7]; at 11.0 µM,-19% (inactive)
same,growth inhibition,[7]; at 33.0 µM,-16% (inactive)
same,growth inhibition,[7]; at 100.0 µM,-4% (inactive)
same,growth inhibition,[8]; [16],-6% (inactive) and -8% (inactive)
same,growth inhibition,[8]; [17],7% (inactive) and 40% (inactive)
same,growth inhibition,[8]; at 50.0 µM,-28.1% (inactive) and -22.4% (inactive)
same,growth inhibition,[9]; at 1.2 µM,-5% (inactive)
same,growth inhibition,[9]; at 3.7 µM,-5% (inactive)
same,growth inhibition,[9]; [16],3% (inactive) and -7% (inactive)
same,growth inhibition,[9]; at 11.0 µM,-8% (inactive)
same,growth inhibition,[9]; at 33.0 µM,-6% (inactive)
same,growth inhibition,[9]; [17],5% (inactive) and 89% (active)
same,growth inhibition,[9]; at 50.0 µM,81.6% (active) and -6.75% (inactive)
same,growth inhibition,[9]; at 100.0 µM,20% (inactive)
same,growth inhibition,[10]; at 1.2 µM,-5% (inactive)
same,growth inhibition,[10]; at 3.7 µM,-8% (inactive)
same,growth inhibition,[10]; at 11.0 µM,-10% (inactive)
same,growth inhibition,[10]; at 33.0 µM,6% (inactive)
same,growth inhibition,[10]; at 100.0 µM,52% (inactive)
same,growth inhibition,[11]; at 1.2 µM,-3% (inactive)
same,growth inhibition,[11]; at 3.7 µM,-3% (inactive)
same,growth inhibition,[11]; at 11.0 µM,-1% (inactive)
same,growth inhibition,[11]; at 33.0 µM,7% (inactive)
same,growth inhibition,[11]; at 100.0 µM,42% (inactive)
same,growth inhibition,[12]; at 1.2 µM,-3% (inactive)
same,growth inhibition,[12]; at 3.7 µM,-2% (inactive)
same,growth inhibition,[12]; at 11.0 µM,-3% (inactive)
same,growth inhibition,[12]; at 33.0 µM,20% (inactive)
same,growth inhibition,[12]; at 100.0 µM,64% (inactive)
same,growth inhibition,[13]; [16],-12% (inactive) and 5% (inactive)
same,growth inhibition,[13]; [17],13% (inactive) and 97% (active)
same,growth inhibition,[13]; at 50.0 µM,81.8% (active) and 0.6% (inactive)
same,growth inhibition,[14]; at 1.2 µM,-4% (inactive)
same,growth inhibition,[14]; at 3.7 µM,-3% (inactive)
same,growth inhibition,[14]; at 11.0 µM,-8% (inactive)
same,growth inhibition,[14]; at 33.0 µM,11% (inactive)
same,growth inhibition,[14]; at 100.0 µM,32% (inactive)
CCCCCCCCCCCc1nc(N)n[nH]1,growth inhibition,[1]; at 1.2 µM,-1% (inactive)
same,growth inhibition,[1]; at 3.7 µM,-7% (inactive)
same,growth inhibition,[1]; at 11.0 µM,5% (inactive)
same,growth inhibition,[1]; at 33.0 µM,87% (active)
same,growth inhibition,[1]; at 100.0 µM,96% (active)
same,growth inhibition,[2]; at 1.2 µM,-3% (inactive)
same,growth inhibition,[2]; at 3.7 µM,-4% (inactive)
same,growth inhibition,[2]; at 11.0 µM,1% (inactive)
same,growth inhibition,[2]; at 33.0 µM,67% (inactive)
same,growth inhibition,[2]; at 100.0 µM,95% (active)
same,growth inhibition,[3]; at 1.2 µM,-1% (inactive)
same,growth inhibition,[3]; at 3.7 µM,7% (inactive)
same,growth inhibition,[3]; at 11.0 µM,16% (inactive)
same,growth inhibition,[3]; at 33.0 µM,55% (inactive)
same,growth inhibition,[3]; at 100.0 µM,70% (active)
same,growth inhibition,[4]; at 1.2 µM,-11% (inactive)
same,growth inhibition,[4]; at 3.7 µM,-13% (inactive)
same,growth inhibition,[4]; [16],-181% (inactive)
same,growth inhibition,[4]; at 11.0 µM,-7% (inactive)
same,growth inhibition,[4]; at 33.0 µM,92% (active)
same,growth inhibition,[4]; [17],81% (active)
same,growth inhibition,[4]; at 50.0 µM,97.1% (active)
same,growth inhibition,[4]; at 100.0 µM,96% (active)
same,growth inhibition,[5]; at 1.2 µM,-4% (inactive)
same,growth inhibition,[5]; at 3.7 µM,1% (inactive)
same,growth inhibition,[5]; [16],-48% (inactive)
same,growth inhibition,[5]; at 11.0 µM,0% (inactive)
same,growth inhibition,[5]; at 33.0 µM,73% (active)
same,growth inhibition,[5]; [17],87% (active)
same,growth inhibition,[5]; at 50.0 µM,96.7% (active)
same,growth inhibition,[5]; at 100.0 µM,93% (active)
same,growth inhibition,[15]; at 1.2 µM,5% (inactive)
same,growth inhibition,[15]; at 3.7 µM,1% (inactive)
same,growth inhibition,[15]; at 11.0 µM,7% (inactive)
same,growth inhibition,[15]; at 33.0 µM,65% (inactive)
same,growth inhibition,[15]; at 100.0 µM,96% (active)
same,growth inhibition,[8]; [16],-79% (inactive)
same,growth inhibition,[8]; [17],62% (inactive)
same,growth inhibition,[8]; at 50.0 µM,75.9% (active)
same,growth inhibition,[9]; at 1.2 µM,5% (inactive)
same,growth inhibition,[9]; at 3.7 µM,-2% (inactive)
same,growth inhibition,[9]; [16],-79% (inactive)
same,growth inhibition,[9]; at 11.0 µM,4% (inactive)
same,growth inhibition,[9]; at 33.0 µM,75% (active)
same,growth inhibition,[9]; [17],88% (active)
same,growth inhibition,[9]; at 50.0 µM,95.8% (active)
same,growth inhibition,[9]; at 100.0 µM,91% (active)
same,growth inhibition,[11]; at 1.2 µM,-10% (inactive)
same,growth inhibition,[11]; at 3.7 µM,-6% (inactive)
same,growth inhibition,[11]; at 11.0 µM,-3% (inactive)
same,growth inhibition,[11]; at 33.0 µM,79% (active)
same,growth inhibition,[11]; at 100.0 µM,95% (active)
same,growth inhibition,[12]; at 1.2 µM,-5% (inactive)
same,growth inhibition,[12]; at 3.7 µM,-13% (inactive)
same,growth inhibition,[12]; at 11.0 µM,21% (inactive)
same,growth inhibition,[12]; at 33.0 µM,92% (active)
same,growth inhibition,[12]; at 100.0 µM,96% (active)
same,growth inhibition,[13]; [16],-154% (inactive)
same,growth inhibition,[13]; [17],20% (inactive)
same,growth inhibition,[13]; at 50.0 µM,93% (active)
same,growth inhibition,[14]; at 1.2 µM,-12% (inactive)
same,growth inhibition,[14]; at 3.7 µM,-5% (inactive)
same,growth inhibition,[14]; at 11.0 µM,-7% (inactive)
same,growth inhibition,[14]; at 33.0 µM,68% (inactive)
same,growth inhibition,[14]; at 100.0 µM,94% (active)
